High-throughput results: PubChem, several laboratories
CSC inhib: blocks cancer stem cells; cancer stem cell-like cells viability, luminescence; inhibition, % at 7.5 µM; 300,000 compounds, 1.1% hits; AID 2717; in the data active = inhibition above about 75%; tested in HMLE shEcad cells
Beta apoptosis: blocks beta cell apoptosis; INS-1E cytokine-induced death, ATP luminescence, 48 h; percent of positive-control rescue, neutral wells zero; protection from apoptosis, % (no concentration beside the values); 300,000 compounds, 0.8% hits;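 active = Every replicate reaches about 75%, or at least half do and their mean reaches it too, limit read from the data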;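 note: 0% = cytokine-treated negative control wells and 100% = positive control rescue; higher means more ATP so stronger rescue from cytokine killing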
A1 inh: inhibitors of the anti-apoptotic protein A1, read as caspase activation. MEF A1-2A-BIM cells, Caspase-Glo 3/7 luminescence, 3 h; percent of clofoctol response, vehicle zero. caspase activation, % (no concentration beside the values). 330,000 compounds, 0.066% hits;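 active = over half of replicate activation scores above 10%, or exactly half above 10 with the replicate mean above 10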
aSyn UTR inh: MLPCN primary screen, SNCA 5' untranslated region; 300,000 compounds, 0.82% hits; alpha-synuclein 5'UTR reporter, inhibitor activity; inhibition, % (tested at 7.5 µM); AID 1813; in the data active = inhibition above about 60%;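 note: H4 neuroglioblastoma cells stably carrying SNCA 5'UTR luciferase fusion; 0% = DMSO wells and 100% = positive control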
Mdm2-MdmX inh: human Mdm2/MdmX binding inhibition. SaOS-2 split-luciferase Mdm2/MdmX complementation, luminescence. inhibition, % at 8 µM. 330,000 compounds, 3% hits. AID 485346;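 active = inhibition of at least 50% at 8 µM in the primary screen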
Mdm2 MdmX conf: human Mdm2/MdmX binding inhibition, confirmed. shares compounds with Mdm2-MdmX inh. luminescent assay. inhibition, % at 8 µM. 10,000 compounds, 55% hits. AID 489028; in the data active = inhibition above about 40%
FLuc counter: full-length luciferase inhibition in Mdm2/MdmX counter-screen; 6,200 compounds, 77% hits; inhibition, % at 8 µM; shares compounds with Mdm2-MdmX inh; AID 504607; SaOS-2 full-length luciferase counterscreen, luminescence;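 active = mean inhibition at 8 µM reaching about 37%, which flags the compound as non-specific, limit read from the data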;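 note: p53-null SaOS-2 cells with luciferase driven by a doxycycline-inducible promoter; compound on cells about two nights before reading with doxycycline added after day one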
* hit, by the source's call; ? = inconclusive; . = not tested or not shown. Most compounds without a hit are left out; they make up all but 4.1% or so of the library.

SMILES	CSC inhib	Beta apoptosis	A1 inh	aSyn UTR inh	Mdm2-MdmX inh	Mdm2 MdmX conf	others
O=C1NCCc2c1[nH]c1c(Cl)ccc(Cl)c21	.	-17.3	-0.4	38.7	76.7*	62.8*	FLuc counter=48.3*
O=S(=O)(NCc1ccccc1)c1ccc(-c2cnc(C3CC3)o2)cc1	50.5	8.3	-1.6	7.9	26.0	.
COC(=O)[C@@H]1Cc2c([nH]c3ccccc23)C(C)(C)N1C(=O)CCl	10.8	-6.3	1.1	?	100.3*	98.0*	FLuc counter=17.4
O=C(NCCS(=O)(=O)NCc1ccc2c(c1)OCO2)c1ccccc1	-2.0	-5.5	-0.5	10.8	23.3	.
CCOC(=O)[C@@H]1[C@H]2COc3ccc(Br)cc3[C@@H]2N2C(=O)N(c3ccc(C(F)(F)F)cc3)C(=O)[C@]12C	15.7	8.8	-0.5	11.1	-1.3	.
Cc1cc(=O)c(C(=O)O)nn1-c1ccccc1C(F)(F)F	-6.7	-5.6	0.4	-10.9	5.3	.
COc1cc(C#Cc2c(-c3cncn3C)n(C)c3ccc(-c4ccc5[nH]ccc5c4)cc23)cc(OC)c1	33.0	18.6	-0.7	.	26.1	.
Cc1ccc(C2(c3noc(CN(C)CC4CCCCO4)n3)CCCC2)cc1 (stereo not given)	-7.3	1.7	0.0	3.2	-2.5	.
Cc1nn(C)c(C)c1NC(=O)CSc1nc(Cc2ccccc2)nc2c1cnn2-c1ccccc1	8.2	-7.0	0.1	17.0	94.2*	57.1*	FLuc counter=102.8*
Cc1ccc(-c2cc3c(N=O)c4ccccc4c-3n[nH]2)cc1	86.7*	49.4	-7.7	91.7*	92.8*	89.0*	FLuc counter=46.1*
COc1ccccc1NCC(O)Cn1c2ccccc2c2ccccc21 (stereo not given)	52.2	-1.3	-1.5	-25.8	23.9	.
COc1ccc(-c2csc(NC(=S)NC(=O)c3ccccc3)n2)cc1Br	.	.	-0.8	8.6	55.5*	38.4	FLuc counter=85.0*
COc1ccc(NC(=O)N(C)C[C@H]2Oc3c(NC(=O)c4nc5ccccc5s4)cccc3C(=O)N([C@@H](C)CO)C[C@H]2C)cc1	-15.5	10.1	0.3	.	27.9	.
O=C(NC1(Cc2ccccc2)CCN(CCCc2ccccc2)C1=O)c1ccccc1 (stereo not given)	-10.3	111.3*	0.5	.	63.9*	54.0*	FLuc counter=40.0*
CN(C)CCOc1ccc(-c2c(-c3ccsc3)sc3ccccc23)cc1	103.8*	1.2	2.9	.	93.4*	33.4
COc1cc(/C=C(\C#N)c2ccccn2)ccc1OCC(=O)Nc1ccc(Br)cc1	?	2.8	-1.2	22.4	100.4*	94.0*	FLuc counter=20.0
Fc1ccc(CNC(=S)Nc2cccc(C(F)(F)F)c2)cc1	9.6	2.6	-0.2	28.2	12.1	.
COc1ccc2[nH]c3c(N4CC(C)OC(C)C4)ncnc3c2c1 (stereo not given)	0.8	5.9	-0.3	-18.4	26.6	.
C[C@@H]1NS(=O)(=O)[C@H]2C[C@@H]3C=C[C@]2(O3)[C@H]1OC(=O)Nc1ccc(C(F)(F)F)cc1[N+](=O)[O-]	-10.4	-7.0	1.2	.	-18.7	.
COc1ccccc1NC(=S)N=Nc1c(O)[nH]c2ccc(Br)cc12	?	?	0.6	8.0	70.4*	74.7*	FLuc counter=56.6*
CCOC(=O)c1sc(NC(=O)CSc2nc3c(cc2C#N)CCCCC3)c(C#N)c1C	34.5	6.2	-1.3	-142.8	71.5*	26.0
Clc1cncc(Cl)c1N/N=C/c1ccncc1	9.7	-25.0	-1.2	31.5	65.0*	63.0*	FLuc counter=27.6
CCOC(=O)Nc1nc(-c2ccccc2)c(C(=O)c2ccccc2)s1	62.0	24.7	3.8	116.7*	60.8*	51.1*	FLuc counter=90.7*
c1ccc(Nc2nc(N3CCOCC3)nc(N3CCOCC3)n2)cc1	.	3.2	0.8	26.4	56.3*	27.1
Cc1ccc(Cl)cc1N1CCN(CC(=O)Nc2ccc(CN3CCCCC3)cc2)CC1	-9.7	13.0	0.7	-7.6	69.5*	43.1*	FLuc counter=59.6*
SMILES	CSC inhib	Beta apoptosis	A1 inh	aSyn UTR inh	Mdm2-MdmX inh	Mdm2 MdmX conf	others
CNC(=S)N(CCc1cccc(C)c1)Cc1cc2cc(OC)c(OC)cc2[nH]c1=O	18.2	0.6	-1.0	-2.6	-3.5	.
O=C(CN1CCCC1)Nc1ccc(Oc2ccc(NC(=O)CN3CCCC3)cc2)cc1	15.1	-1.0	-0.1	-40.4	56.3*	52.9*	FLuc counter=58.0*
O=C(NC1CCN(C(=O)Nc2ccccc2Cl)CC1)c1cccc(F)c1	6.0	3.5	-0.1	7.4	21.9	.
COc1cc(NC(=O)c2cccc(F)c2)ccc1NC(=O)c1cc2ccccc2o1	-3.8	3.4	2.2	-33.7	87.1*	61.6*	FLuc counter=85.9*
Cc1csc(NC(=O)CCc2c(C)nc3cc(-c4ccc(Cl)cc4)nn3c2C)n1	28.7	8.6	0.0	.	14.3	.
Cc1ccc2c(c1)CCCN2S(=O)(=O)c1cccc(C(=O)Nc2ccccc2C(=O)O)c1	62.0	3.0	0.0	1.7	53.8*	60.2*	FLuc counter=58.3*
CCc1c(C(C)=O)oc2ccc3c(C)cc(=O)oc3c12	-8.9	5.2	1.6	0.4	10.2	.
O=C(NCc1ccco1)/C(=C/c1cccc(C(F)(F)F)c1)c1nc2ccccc2[nH]1	.	.	-0.4	-84.2	82.7*	83.6*	FLuc counter=37.9*
CC(C)Sc1nc2c(cnn2-c2ccccc2)c(=O)[nH]1	0.8	.	0.4	21.9	-3.3	.
